From PubChem
JMJD2A Tudor inh: qHTS Assay for Inhibitors of JMJD2A-Tudor Domain; hit rate 4.4% among 390,000; Potency, µM (doses to about 114 µM), for the others: at the top dose activity change, negative = inhibition, usual class: inhibitors; Lysine-specific demethylase 4A (Homo sapiens), O75164; AID 504339, 2011; AlphaScreen JMJD2A-Tudor / H3K4me3 peptide binding; also: % is scaled to controls: 0 for no effect and ±100 for the full control effect; nearly all actives have a fitted effect of over 50% in size
Sfp inh: qHTS Assay for Inhibitors of Bacillus subtilis Sfp phosphopantetheinyl transferase (PPTase); Biochemical Sfp PPTase activity, qHTS; Potency, µM, without a hit: largest response in the series, negative = inhibition, most hits filed as inhibitors; 4'-phosphopantetheinyl transferase ffp (Bacillus subtilis), Q9F4F7; hit rate 3.5% among 310,000;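 also: the enzyme is Sfp with the accession as filed and its product quenches rhodamine fluorescence; 0% = enzyme reaction without inhibitor and -100% = no enzyme wells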
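Fluorescence-quenching assay with 15 nM Sfp, 5 uM rhodamine-CoA and 12.5 uM BHQ-2-labelled ybbR peptide in pH 7.6 Hepes/MgCl2 buffer. Enzyme was pre-incubated with compound for 15 min at room temperature. Rate was taken from the 30-min fluorescence change (525/598 nm).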
G9a inh: qHTS Assay for Inhibitors of Histone Lysine Methyltransferase G9a; Histone-lysine N-methyltransferase EHMT2 (Homo sapiens), Q96KQ7; G9a H3K9 monomethylation, AlphaScreen, 2 h; Potency, µM (series often up to 102 µM), without a hit: at the top dose activity, negative = inhibition, hits mostly inhibitors; hit rate 8.8% among 350,000; AID 504332, 2011; also: % is scaled to controls: 0 for no effect and ±100 for the full control effect; nearly all actives have a fitted effect of over 75% in size
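AlphaScreen detection with an anti-monomethyl H3K9 antibody quantified product after a 2 h room-temperature reaction containing 500 nM biotinylated H3K9 peptide, 20 µM SAM and 20 nM enzyme, which had been preincubated 15 min with compound.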
BAZ2B inh: qHTS Assay for Inhibitors of BAZ2B. Bromodomain adjacent to zinc finger domain protein 2B (Homo sapiens), Q9UIF8. AlphaScreen BAZ2B-H3K14Ac peptide displacement. Potency, µM (top dose mostly 114 µM), for the others: top-dose activity change, negative = inhibition, most hits filed as inhibitors. hit rate 4.4% among 360,000; also: % is scaled to controls: 0 for no effect and ±100 for the full control effect; nearly all actives have a fitted effect of over 60% in size
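AlphaScreen displacement of biotin-H3(5-23)K14Ac peptide (50 nM final) from BAZ2B (50 nM final) in PBS pH 7.4, 0.01% Tween-20; complex preformed 30 min RT, then compounds (top 110 uM) 30 min RT, beads 20 min dark.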
HP1b chromo inh: HTS for Inhibitors of HP1-beta Chromodomain Interactions with Methylated Histone Tails; AlphaScreen HP1-beta / biotin-H3K9me3 peptide binding; Potency, µM (top dose mostly 114 µM), without a hit: at the top dose activity change, negative = inhibition, hits mostly inhibitors; hit rate 0.56% among 390,000; AID 540317, 2011; also: nearly all actives have a fitted effect of over 70% in size
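Compound inhibition of the preformed complex between 50 nM HP1-beta and 50 nM biotinylated H3K9me3 peptide was read by AlphaScreen. Buffer was PBS pH 7.4 with 0.01% Tween-20. Incubations ran 30 min at room temperature, with 10 ug/mL donor/acceptor beads.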
PLK1 PBD inh: qHTS for Inhibitors of PLK1-PDB (polo-like kinase 1 - polo-box domain): Primary Screen; Potency, µM, for the others: max response, negative = inhibition, actives largely listed as inhibitors; hit rate 2.8% among 360,000; AID 720504, 2013; Serine/threonine-protein kinase PLK1 (Homo sapiens), P53350; Plk1 PBD binding of FITC phosphopeptide, fluorescence polarization; also: series mostly up to about 57 µM; % is scaled to controls: 0 for no effect and ±100 for the full control effect; nearly all actives have a fitted effect of over 65% in size
Active calls of the source: *; [ ] = dose if it differs, or a comment. Shown are actives, neighbours in structure and some others; about 12% of the full set was active somewhere. Calls follow the shape of the dose curve; as a rule, active = well fitted curve in the direction sought with a large enough effect; inconclusive = small, poorly fitted or top-dose-only effect, or another doubt; inactive = no such curve, though single readings can be large; an effect the other way counts as inactive or inconclusive. Potency is read from the fitted curve at half-maximal effect.

How did Cc1cc(=O)[nH]c(SCC(=O)OCc2ccccc2)c1C#N do in these assays?
JMJD2A Tudor inh: inconclusive; Sfp inh: 10%; G9a inh: -6%[0.501 µM]; BAZ2B inh: 2%; HP1b chromo inh: -7%; PLK1 PBD inh: 21µM*

What do the screens show for `COc1ccc(S(=O)(=O)NCC(c2ccc(N(C)C)cc2)N2CCCC2)cc1F` (stereo unspecified)?
JMJD2A Tudor inh: -32%; G9a inh: -1%[12.7 µM]; BAZ2B inh: -36%; HP1b chromo inh: 0%

How did O=C(C[n+]1ccccc1)Nc1c(Cl)cc(Cl)cc1Cl do in these assays?
JMJD2A Tudor inh: -8%; Sfp inh: 20µM*; BAZ2B inh: 35µM*; HP1b chromo inh: 25%; PLK1 PBD inh: -9%

What do the screens show for `COc1cc(OC)cc(C(=O)Nc2ccc(Nc3ccccc3)cc2)c1`?
JMJD2A Tudor inh: inconclusive; Sfp inh: 6%; G9a inh: 35µM*; BAZ2B inh: 25µM*; HP1b chromo inh: -26%; PLK1 PBD inh: -3%

Results for O=C(O)c1ccc2c(=O)[nH]c(CN3CCOCC3)nc2c1 ?
JMJD2A Tudor inh: 35µM*; Sfp inh: -21%; G9a inh: inconclusive; BAZ2B inh: inconclusive; HP1b chromo inh: 14%; PLK1 PBD inh: -4%

How did c1ccc2c(c1)CCCN2Cc1nnnn1CC1CCCO1 (stereo unspecified) do in these assays?
JMJD2A Tudor inh: -9%; Sfp inh: 8%; G9a inh: inconclusive; BAZ2B inh: -25%; HP1b chromo inh: 41%; PLK1 PBD inh: -27%

How did N#CCC(=O)N/N=C/c1c(-c2ccccc2)n(-c2ccccc2)c2ccccc12 do in these assays?
JMJD2A Tudor inh: -6%; Sfp inh: 56µM*; G9a inh: 15%; BAZ2B inh: -29%; HP1b chromo inh: 15%[57 µM]; PLK1 PBD inh: inconclusive

How did CN(C)S(=O)(=O)N(CC(=O)NCCSCc1c(F)cccc1Cl)c1ccccc1 do in these assays?
JMJD2A Tudor inh: -6%; G9a inh: 6%[59 µM]; BAZ2B inh: 1%; HP1b chromo inh: 31%

What do the screens show for `COc1ccc2c3c(c(=O)oc2c1)C1O[C@](c2ccsc2)(Cc2ccccc21)O3`?
Sfp inh: -5%; BAZ2B inh: inconclusive

How did CCCCN(CCCNC(=O)c1cc(Nc2ccc(OC)cc2OC)nc2ccccc12)Cc1ccccc1 do in these assays?
JMJD2A Tudor inh: inconclusive; G9a inh: 10µM*; HP1b chromo inh: -20%

What do the screens show for `O=C(CCCc1nc2ccccc2s1)NNC(=O)CCN1CCN(Cc2ccccc2)CC1`?
JMJD2A Tudor inh: -10%; Sfp inh: 15%; G9a inh: 35µM*; BAZ2B inh: -22%; HP1b chromo inh: 12%; PLK1 PBD inh: -20%

What do the screens show for `CCCCC/C=C\C\C=C/C=C/C=C/[C@@H](SC[C@H](N)C(=O)O)[C@@H](O)CCCC(=O)O`?
Sfp inh: 12%; G9a inh: 38%[59 µM]

How did CCOC(=O)COn1c(=O)c(-c2cc3ccccc3o2)[n+]([O-])c2ccccc21 do in these assays?
JMJD2A Tudor inh: 3%; Sfp inh: 79µM*; G9a inh: 36%[0.501 µM]; BAZ2B inh: 2%[57.1 µM]; HP1b chromo inh: 28%; PLK1 PBD inh: -12%

Results for Cc1ccc(CNc2ccc3c(c2)ncn3C(C)C)cc1 ?
JMJD2A Tudor inh: inconclusive; Sfp inh: -9%; G9a inh: 11µM*; BAZ2B inh: 35µM*; HP1b chromo inh: 8%; PLK1 PBD inh: 0%

How did COc1ccccc1Nc1nc(-c2c(C)nc3ncccn23)cs1 do in these assays?
JMJD2A Tudor inh: -31%; Sfp inh: inconclusive; G9a inh: inconclusive; BAZ2B inh: inconclusive; HP1b chromo inh: inconclusive; PLK1 PBD inh: -16%

How did COc1cc2nc(N(CCN(C)C)C(=O)c3ccc(S(=O)(=O)N(C)CC4CCCO4)cc3)sc2cc1OC (stereo unspecified) do in these assays?
JMJD2A Tudor inh: -19%; Sfp inh: -1%; G9a inh: 32µM*; BAZ2B inh: inconclusive; HP1b chromo inh: 28%; PLK1 PBD inh: -13%

What do the screens show for `O=C(CN1C(=O)C2CCCCN2C(=O)c2ccccc21)Nc1ccc(F)cc1` (stereo unspecified)?
JMJD2A Tudor inh: -11%; Sfp inh: 23%; G9a inh: 7%; BAZ2B inh: -16%; HP1b chromo inh: 64%; PLK1 PBD inh: -2%

How did O=C(Cc1ccccc1)NN1C(=O)c2ccccc2C1=O do in these assays?
JMJD2A Tudor inh: -10%; Sfp inh: -15%; G9a inh: 33%[12.7 µM]; BAZ2B inh: -3%; HP1b chromo inh: 11%; PLK1 PBD inh: -4%

How did C=C(C)CCC1(C)NC(=O)N(c2ccccc2)N1 (stereo unspecified) do in these assays?
JMJD2A Tudor inh: -2%; Sfp inh: -9%; G9a inh: inconclusive; BAZ2B inh: -19%; HP1b chromo inh: 26%; PLK1 PBD inh: -1%

Results for O=C(CCNC(=O)c1ccccc1Cl)N/N=C\c1ccc(O)cc1 ?
JMJD2A Tudor inh: -24%[11.4 µM]; Sfp inh: 10%; G9a inh: 0%; BAZ2B inh: -14%; HP1b chromo inh: 7%; PLK1 PBD inh: 12µM*

What do the screens show for `CCn1c(-c2cc(OC)c(OC)c(OC)c2)n[nH]c1=S`?
JMJD2A Tudor inh: 7.9µM*; Sfp inh: 2%; G9a inh: inconclusive; BAZ2B inh: -8%; HP1b chromo inh: 42%; PLK1 PBD inh: 1%

What do the screens show for `O=C(Nc1cccc(CNCCc2c[nH]c3ccccc23)c1)c1ccccc1Cl`?
JMJD2A Tudor inh: 45µM*; Sfp inh: inconclusive; G9a inh: 28µM*; BAZ2B inh: 50µM*; HP1b chromo inh: 1%; PLK1 PBD inh: -8%

How did CCNc1nc(NCC)n2c(SCC(=O)Nc3ccccc3OC(F)F)nnc2n1 do in these assays?
JMJD2A Tudor inh: -17%; HP1b chromo inh: 18%; PLK1 PBD inh: -11%

Results for CC(C)CN(C(=O)COC(=O)COc1ccc2c(c1)CCC2)c1c(N)n(Cc2ccccc2)c(=O)[nH]c1=O ?
JMJD2A Tudor inh: -22%; G9a inh: -8%; BAZ2B inh: 7%; HP1b chromo inh: 0%; PLK1 PBD inh: -1%

What do the screens show for `Cc1ccc(S(=O)(=O)NCCOC(=O)Nc2sc(=S)n(C)c2C)cc1`?
JMJD2A Tudor inh: -9%; Sfp inh: 56µM*; G9a inh: 32µM*; BAZ2B inh: inconclusive; HP1b chromo inh: inconclusive; PLK1 PBD inh: inconclusive
